Assay results taken from PubChem BioAssay (NCATS).
Inconclusive results are not listed. The source made the active and inactive calls. Calls follow the shape of the dose curve; as a rule, active = well fitted inhibition curve with a large enough effect; inconclusive = small, poorly fitted or top-dose-only effect; inactive = flat fitted curve, though single readings scatter. Numbered stars: 1 amine (or outer) side, 2 acyl side, 3 side chain; on linkers, the order of the positions; unused ones are H or OH. Bridge positions count the residues as written; N and C are the ends. Square brackets hold non-standard residues; d marks the D form. Peptide text beside a SMILES is read from it. * marks the point of attachment. ξ: configuration not given here. ΔAla(Z-3-ureido) = NC(=O)N/C=C(\N)C(=O)O; ξDab(CH2SO3H) = NC(CCNCS(=O)(=O)O)C(=O)O; X1 = NC1=NCCC(C(N[*:1])C(=O)[*:2])N1; Heptanoyl(6-Me) = CC(C)CCCCC(=O)*; ξβ3hOrn = NCCCC(N)CC(=O)*; Orn = NCCC[CH](N)C(=O)O; Dab = NCC[CH](N)C(=O)O; Dap = NC[CH](N)C(=O)O

Columns and labels:
Test in all cases: qHTS profiling for inhibitors of Plasmodium falciparum proliferation (AID 504749); also: nearly all actives have a fitted effect of over 60% in size
Settings in all cases: P. falciparum in erythrocytes, SYBR Green DNA, 72 h; series mostly up to 28.7 µM
7G8 = system: 7G8
Summary of the method: (§1)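 Parasite proliferation within erythrocytes, 72 h exposure. Endpoint: SYBR Green I fluorescence after overnight lysis at room temperature. Controls: 0.29 uM artemisinin, DMSO.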

AA1029 = system: AA1029
Summary of the method: as §1

C2A = system: C2A
Summary of the method: as §1

CP192 = system: CP192
Summary of the method: as §1

CP194 = system: CP194
Summary of the method: as §1

CP203 = system: CP203
Summary of the method: as §1

CP217 = system: CP217
Summary of the method: as §1

CP237 = system: CP237
Summary of the method: as §1

CP266 = system: CP266
Summary of the method: as §1

CP268 = system: CP268
Summary of the method: as §1

CP269 = system: CP269
Summary of the method: as §1

CP291 = system: CP291
Summary of the method: as §1

CP315 = system: CP315
Summary of the method: as §1

CP329 = system: CP329
Summary of the method: as §1

DIV30 = system: DIV30
Summary of the method: as §1

HB3 = system: HB3
Summary of the method: as §1

JCK = system: JCK
Summary of the method: as §1

P94_40 = system: P94_40
Summary of the method: as §1

PC26 = system: PC26
Summary of the method: as §1

TAB109 = system: TAB109
Summary of the method: as §1

Measured: Potency
Potency is read from the fitted curve at half-maximal effect.

CNCC(=O)NC(CCCN=C(N)N)C(=O)NC(C(=O)NC(Cc1ccc(O)cc1)C(=O)NC(C(=O)NC(Cc1cnc[nH]1)C(=O)N1CCCC1C(=O)NC(C)C(=O)O)C(C)C)C(C)C (stereo not drawn)
inactive: all assays above

CC(N)C(=O)NCC(=O)NC1CSSCC(C(=O)O)NC(=O)C(CO)NC(=O)C(C(C)O)NC(=O)C(Cc2ccccc2)NC(=O)C(C(C)O)NC(=O)C(CCCCN)NC(=O)C(Cc2c[nH]c3ccccc23)NC(=O)C(Cc2ccccc2)NC(=O)C(Cc2ccccc2)NC(=O)C(CC(N)=O)NC(=O)C(CCCCN)NC1=O (stereo not drawn)
inactive: all assays above

Cn1cc(O)nc1NC(=O)Nc1cccc(Cl)c1
not listed: CP329
inactive: all other assays above

NCCCC(N)CC(=O)NCC1NC(=O)C(CO)NC(=O)C(N)CNC(=O)C(C2CCN=C(N)N2)NC(=O)/C(=C/NC(N)=O)NC1=O (stereo not drawn) (H-[Dap]S[Dap](ξβ3hOrn)[ΔAla(Z-3-ureido)][X1]; lactam 1-C; configuration not given here)
inactive: all assays above

CC(C)CC1NC(=O)C(CCCN)NC(=O)C(C(C)C)NC(=O)C2CCCN2C(=O)C(Cc2ccccc2)NC(=O)C(CC(C)C)NC(=O)C(CCCN)NC(=O)C(C(C)C)NC(=O)C2CCCN2C(=O)C(Cc2ccccc2)NC1=O (stereo not drawn) (cyclo(FPV[Orn]LFPV[Orn]L); configuration not given here)
active: 7G8 0.3 nM | AA1029 0.9 nM | C2A 2.5 nM | CP192 1.7 nM | CP194 1.3 nM | CP203 1.3 nM | CP217 2.2 nM | CP237 0.9 nM | CP266 1.9 nM | CP268 13.5 nM | CP269 1.3 nM | CP291 0.4 nM | CP315 1.7 nM | CP329 1.9 nM | DIV30 0.4 nM | HB3 3.5 nM | JCK 56.2 nM | P94_40 0.4 nM | PC26 1.1 nM | TAB109 1.1 nM

CCOC(=O)C(CS)NCCN[C@@H](CS)C(=O)OCC (stereo partly drawn)
inactive: all assays above

CCC(C)C1NC(=O)C(CCNCS(=O)(=O)O)NC(=O)C(NC(=O)C(CCNCS(=O)(=O)O)NC(=O)C(NC(=O)C(CCNCS(=O)(=O)O)NC(=O)CCCCC(C)C)C(C)O)CCNC(=O)C(C(C)O)NC(=O)C(CCNCS(=O)(=O)O)NC(=O)C(CCNCS(=O)(=O)O)NC(=O)C(C(C)CC)NC1=O (stereo not drawn) ({Heptanoyl(6-Me)}-[ξDab(CH2SO3H)]T[ξDab(CH2SO3H)][Dab][ξDab(CH2SO3H)]II[ξDab(CH2SO3H)][ξDab(CH2SO3H)]T; lactam 4-C; configuration not given here)
inactive: all assays above

O=C(O)c1ccccc1-c1c2cc(Br)c(=O)c(Br)c-2oc2c(Br)c(O)c(Br)cc12
not listed: CP266
inactive: all other assays above
